The full ranking holds about 18,000 sequences; the median of “log2 normalized intensity” is about 0.39, and the highest 2% start at about 6.6. This is one part of a sample in which the highest values are shown more often than they occur.
biological target: T1, HNF4alpha2 (COS-7 nuclear extract) (Homo sapiens, UniProt P41235 1-474); experiment: protein-binding microarray; COS-7 nuclear extract on double-stranded Agilent 4x180k PBM; binding buffer, salt, pH and temperature not given in the material; high values mean tight binding; details: chain copies: 2; label: 3' end of strand 1 on the slide; dsDNA, one strand shown
T1 sequence: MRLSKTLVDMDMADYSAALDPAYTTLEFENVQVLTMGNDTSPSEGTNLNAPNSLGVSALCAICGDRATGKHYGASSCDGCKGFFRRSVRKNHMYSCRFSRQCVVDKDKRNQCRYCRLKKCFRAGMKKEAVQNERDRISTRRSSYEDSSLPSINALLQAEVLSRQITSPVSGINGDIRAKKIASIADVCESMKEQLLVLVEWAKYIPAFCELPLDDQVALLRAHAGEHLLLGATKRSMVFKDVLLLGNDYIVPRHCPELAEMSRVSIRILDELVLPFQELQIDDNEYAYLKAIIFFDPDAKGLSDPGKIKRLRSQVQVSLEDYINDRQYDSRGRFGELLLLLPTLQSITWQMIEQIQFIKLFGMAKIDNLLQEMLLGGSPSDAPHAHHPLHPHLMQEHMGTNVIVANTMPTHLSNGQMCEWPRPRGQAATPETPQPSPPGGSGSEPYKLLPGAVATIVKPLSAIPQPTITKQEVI
Procedure, shortened: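 Double-stranded oligonucleotides of ~60 nt, representing ~44,000 test sequences in quadruplicate, made up a custom Agilent SurePrint G3 4x180k array. Nuclear extracts from COS-7 cells transiently transfected by CaPO4 with a human HNF4α isoform expression vector were applied, and bound HNF4α was imaged at 2-µm resolution on an Agilent G2565CA scanner. Binding signal refers to the background-corrected, normalized gProcessedSignal output of Agilent software.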

Row | Sequence | binding signal [log2 normalized intensity]
1 | TTCCCCTCCCTTCCACCTTTGCCCTCCAAAGCCTAGGGAGATTAGAGTATCGGTCGA | 5.76
2 | GTACTTTGTACATGGGAATAGACATTCCAGGCCTAGGGAGATTAGAGTATCGGTCGA | 2.04
3 | GGTCAACACAATCTGATAGTTGATTGATTGGCCTAGGGAGATTAGAGTATCGGTCGA | 0.627
4 | AAAGTCCATATTCTTTGTTTGGATGCCAAAGCCTAGGGAGATTAGAGTATCGGTCGA | 1.58
5 | CCTTGCTATGGAGTGGACTTTGGCTTATGCGCCTAGGGAGATTAGAGTATCGGTCGA | 6.18
6 | GATGTTGGGAGGAGTGGACTTTGATCTCAGGCCTAGGGAGATTAGAGTATCGGTCGA | 8.9
7 | ACCGACCTTTGGTTCCTGAACTCAAACCCCGCCTAGGGAGATTAGAGTATCGGTCGA | 2.57
8 | GGTCAGCAATGTGGACTTTGTCCTGTGGGCGCCTAGGGAGATTAGAGTATCGGTCGA | 7.77
9 | GCGTGAGCCACCGCGCCCCGCCCCCAGTGCGCCTAGGGAGATTAGAGTATCGGTCGA | 5.65
10 | AGGGATTGTTTAGGTACAAAGTCCATTGGAGCCTAGGGAGATTAGAGTATCGGTCGA | 7.7
11 | TGACTACCAGGTTCTGTACTTTGGAACCTGGCCTAGGGAGATTAGAGTATCGGTCGA | 6.78
12 | ATCTCCAAACGAGACTTTGGACTTTGGACTGCCTAGGGAGATTAGAGTATCGGTCGA | 11.8
13 | AGGGAGGGGAGAGGGGGTTAAAGGTTATTTGCCTAGGGAGATTAGAGTATCGGTCGA | 4.97
14 | GTCTGCCTGACTCCAGAGTCCAAACTGGGAGCCTAGGGAGATTAGAGTATCGGTCGA | 2.17
15 | CACCCAGAACTTTGACCGTTTGATTATTTGGCCTAGGGAGATTAGAGTATCGGTCGA | 2.56
16 | CATGGGTCTCTTCCTCAGTTTGTTCTTGGGGCCTAGGGAGATTAGAGTATCGGTCGA | 1.18
17 | GCAAACCTACCTGAACTTTGCCCCAGAGGAGCCTAGGGAGATTAGAGTATCGGTCGA | 5.9
18 | AGGCTGGGGCCCCATCGACCTTTGCTCCCGGCCTAGGGAGATTAGAGTATCGGTCGA | 9.6
19 | TTCTTCTGGTTCTGCAAGGCAACTGACCTTGCCTAGGGAGATTAGAGTATCGGTCGA | 3.64
20 | ACTTTGGGGAAATGACCTTTGTCCAGCTGTGCCTAGGGAGATTAGAGTATCGGTCGA | 6.74
21 | TGACCTTTGCTCCAGTTCCCAATAATTTCCGCCTAGGGAGATTAGAGTATCGGTCGA | 4.46
22 | ATGTGGGGAAACTGGACTGTAATTTGTGGTGCCTAGGGAGATTAGAGTATCGGTCGA | 1.43

Row | Sequence | binding signal [log2 normalized intensity]
23 | GAGAGAGAGAGAGGTGGGCAAAGGTCTCAAGCCTAGGGAGATTAGAGTATCGGTCGA | 2.55
24 | TTTGAAGTTTAGAGATGCCTATAGGGTCTTGCCTAGGGAGATTAGAGTATCGGTCGA | 0.736
25 | GCAATGTGGACTTTGTCCTGTGGGCTGTAAGCCTAGGGAGATTAGAGTATCGGTCGA | 7.35
26 | TTCTGTCCTCTCAAAGTCCACCCGGCCAGCGCCTAGGGAGATTAGAGTATCGGTCGA | 4.04
27 | TTTGATCCTGATGACTGCAGAGCTTGCTCTGCCTAGGGAGATTAGAGTATCGGTCGA | -0.687
28 | TTGCCCCTTTGACCCTCGGGCCTCCCTAGAGCCTAGGGAGATTAGAGTATCGGTCGA | 3.97
29 | GAGCAGCACTTTTGGAGTTTGACCTGGAGCGCCTAGGGAGATTAGAGTATCGGTCGA | 5.38
30 | TTTGGTGAGGCCCCAGTGTCAATTCTCATTGCCTAGGGAGATTAGAGTATCGGTCGA | 1.82
31 | CTGTCACACTTGCCCTTTGCCCTCACTGGTGCCTAGGGAGATTAGAGTATCGGTCGA | 7.1
32 | CAACTGGTATGTTAGATTAGTGTGCAGCTTGCCTAGGGAGATTAGAGTATCGGTCGA | 0.891
33 | CACTATCACCAGGATGGGCCATGACCTTTAGCCTAGGGAGATTAGAGTATCGGTCGA | 4.48
34 | ATGAACTTTGACCCACCTACATTGATATTCGCCTAGGGAGATTAGAGTATCGGTCGA | 4.81
35 | CTATTATGCCTTGACTTCAAATCATACTGAGCCTAGGGAGATTAGAGTATCGGTCGA | 0.897
36 | AACTTTGCAGCAGATAATTACCTGGACTCTGCCTAGGGAGATTAGAGTATCGGTCGA | 3.6
37 | ATGACCTTTACCCCCATTTGGTAATGGGCCGCCTAGGGAGATTAGAGTATCGGTCGA | 4.83
38 | TCAGCCTTCTCCGCGGCGGGCCCTCGACCTGCCTAGGGAGATTAGAGTATCGGTCGA | -0.582
39 | AGCTTCTCTTTCTAGGTCACCACCTTTTTTGCCTAGGGAGATTAGAGTATCGGTCGA | 1.37
40 | CAGAACAAAGTCCAGTAAGGACAGTTCCAGGCCTAGGGAGATTAGAGTATCGGTCGA | 2.29
41 | AAGCAGAAGCTGCACACATGTCAAAGGTCAGCCTAGGGAGATTAGAGTATCGGTCGA | 6.19
42 | TTTGAACACCTCTTCTTTCTTCTCTGGTACGCCTAGGGAGATTAGAGTATCGGTCGA | 1.58
43 | GGCCTTGGGCCACCTGAGACAGTTTATGCCGCCTAGGGAGATTAGAGTATCGGTCGA | -0.994
44 | CCAGGCTGATTTAGCTATTTGACCTTCGGCGCCTAGGGAGATTAGAGTATCGGTCGA | 4.92

Row | Sequence | binding signal [log2 normalized intensity]
45 | CCTGAGGTGTGAGAGGGCAAAGGTCACAGCGCCTAGGGAGATTAGAGTATCGGTCGA | 8.02
46 | GACTGGAAGTTGCCCGAGCTGCCCTTTATCGCCTAGGGAGATTAGAGTATCGGTCGA | 2.47
47 | TTGCACTGCTCAGGGTGGGGTCTCGCTGCTGCCTAGGGAGATTAGAGTATCGGTCGA | -0.755
48 | TGTGAGTCCAGTTGAATGATGGCGAGTGTGGCCTAGGGAGATTAGAGTATCGGTCGA | 1.62
49 | AAAAAATTACTGACCCTTGCACTGTAAGATGCCTAGGGAGATTAGAGTATCGGTCGA | 3.49
50 | TCTGCAGCAGATGGCCAGCCTTTGGACTTTGCCTAGGGAGATTAGAGTATCGGTCGA | 7.15
51 | GCACTGATAAGCGTATTTCAACCTTTGATCGCCTAGGGAGATTAGAGTATCGGTCGA | 7.8
52 | GCCAATTCAGCAAACAAAGGCACTTCTCTCGCCTAGGGAGATTAGAGTATCGGTCGA | -0.96
53 | GCAGATGGGCAGCACTGTGATTTGTTCAGGGCCTAGGGAGATTAGAGTATCGGTCGA | 0.439
54 | GGCTTCTGGACTATGCCTTGAACTTTAAGGGCCTAGGGAGATTAGAGTATCGGTCGA | 2.21
55 | CCAAAGTCCAAAGTCCAGTCTTATCTGAGAGCCTAGGGAGATTAGAGTATCGGTCGA | 7.12
56 | CTATGTCAGGCCATTTCACCTTTGCCCTGTGCCTAGGGAGATTAGAGTATCGGTCGA | 6.82
57 | TGAACAATTGATTTATAGCCTTTTTGCCCAGCCTAGGGAGATTAGAGTATCGGTCGA | 1.29
58 | AAAGGTCATTTCTGCTTGCAACCAAAGGAGGCCTAGGGAGATTAGAGTATCGGTCGA | 1.52
59 | AGCCTCTATGTCAGGCCATTTCACCTTTGCGCCTAGGGAGATTAGAGTATCGGTCGA | 3.72
60 | ACTTGTTCCCTGTCGCTATCTTATCTGGGCGCCTAGGGAGATTAGAGTATCGGTCGA | 1.62
61 | GTGGGAGAGCAAGGGTCAAGGGTCATTTGTGCCTAGGGAGATTAGAGTATCGGTCGA | 6.7
62 | CCTTTGGACTGTCCTTTGCTAGATTCTTTCGCCTAGGGAGATTAGAGTATCGGTCGA | 2.01
63 | GAGGTGTCAGCCACCCCTCCTCCTGGGGGCGCCTAGGGAGATTAGAGTATCGGTCGA | 2.64
64 | GCTAAGAGACAGCTCCACAGCTGGACTTTGGCCTAGGGAGATTAGAGTATCGGTCGA | 5.15
65 | ATGTGGGGCGTGTGTTAGACTTTGGACCTGGCCTAGGGAGATTAGAGTATCGGTCGA | 8.86
66 | AGATGGGGTGAACTTTGGACCACATATAGAGCCTAGGGAGATTAGAGTATCGGTCGA | 7.14

Row | Sequence | binding signal [log2 normalized intensity]
67 | TAGCACTTTGGACCTCCACTTTGGAGGGGGGCCTAGGGAGATTAGAGTATCGGTCGA | 1.7
68 | GTAACCTCAAAGGAGGTCAGAACTGTGGACGCCTAGGGAGATTAGAGTATCGGTCGA | 1.22
69 | AGCAGTCTGAGTAGGAAAGACTTGCTCATTGCCTAGGGAGATTAGAGTATCGGTCGA | -0.18
70 | GTGGGCAAGTTATCTCGGGGTGGCATGTATGCCTAGGGAGATTAGAGTATCGGTCGA | 1.14
71 | AGAACAAACAATGGTTTGGGACAAAGTTTGGCCTAGGGAGATTAGAGTATCGGTCGA | 0.489
72 | TGTGCAGCTTTGTGTAAAACTTCAAAGAAGGCCTAGGGAGATTAGAGTATCGGTCGA | -0.427
73 | CTTTGGACTTTTGAACTAAGGCTGGAATGAGCCTAGGGAGATTAGAGTATCGGTCGA | 2.92
74 | GACTGACCTTTGATCATTTGAGGGTGACACGCCTAGGGAGATTAGAGTATCGGTCGA | 5.65
75 | TTCAATTTTTTTGTTGTTATCCATTTAAAAGCCTAGGGAGATTAGAGTATCGGTCGA | 1.04
76 | TTGCCCACATTCACACAATCAGTGTGTTGAGCCTAGGGAGATTAGAGTATCGGTCGA | -0.0239
77 | CATCATCTTGTAATCTGCTTCCAGTTCCATGCCTAGGGAGATTAGAGTATCGGTCGA | 0.0747
78 | TTCATCCCCACCCCCACTGCCTGACCCCAAGCCTAGGGAGATTAGAGTATCGGTCGA | 7.59
79 | GATGTTCGTTTGGATCGCTTGGCTCAGGCCGCCTAGGGAGATTAGAGTATCGGTCGA | -0.819
80 | GCAGATGTGTCTTTATAACAGACTGTAGGCGCCTAGGGAGATTAGAGTATCGGTCGA | 0.596
81 | AGTTATATCTTACCTCCTTCTCCCCCATGCGCCTAGGGAGATTAGAGTATCGGTCGA | 4.87
82 | GGGCAAATCTGAGGTCAAAGCTGTCAGAGAGCCTAGGGAGATTAGAGTATCGGTCGA | -0.198
83 | ATCGCCCTTTGAGGAGGCCTTTCCTGACCCGCCTAGGGAGATTAGAGTATCGGTCGA | 2.78
84 | CCAGATGATCTTTACCCTGGAATGCTGTTAGCCTAGGGAGATTAGAGTATCGGTCGA | 1.33
85 | TCACAAAGGGCTGAGGTTAAAGTCCACATTGCCTAGGGAGATTAGAGTATCGGTCGA | 7.04

From paper PMC10726135, “HNF4α isoforms regulate the circadian balance between carbohydrate and lipid metabolism in the liver”
